Assay outcomes from PubChem BioAssay.
JMJD2A Tudor = inhibitors of human JMJD2A Tudor domain | Potency, µM (top dose mostly 114 µM), for inactives: top-dose activity change, negative = inhibition, usual class: inhibitors | O75164 | actives 4.4% (n = 390,000) | AID 504339 | AlphaScreen JMJD2A-Tudor / H3K4me3 peptide binding; note: % is set by controls: 0 for no effect and ±100 for the full control effect; nearly all actives have a fitted effect of over 50% in size
Target sequence (O75164 whole entry, looked up, the tested form may be a part): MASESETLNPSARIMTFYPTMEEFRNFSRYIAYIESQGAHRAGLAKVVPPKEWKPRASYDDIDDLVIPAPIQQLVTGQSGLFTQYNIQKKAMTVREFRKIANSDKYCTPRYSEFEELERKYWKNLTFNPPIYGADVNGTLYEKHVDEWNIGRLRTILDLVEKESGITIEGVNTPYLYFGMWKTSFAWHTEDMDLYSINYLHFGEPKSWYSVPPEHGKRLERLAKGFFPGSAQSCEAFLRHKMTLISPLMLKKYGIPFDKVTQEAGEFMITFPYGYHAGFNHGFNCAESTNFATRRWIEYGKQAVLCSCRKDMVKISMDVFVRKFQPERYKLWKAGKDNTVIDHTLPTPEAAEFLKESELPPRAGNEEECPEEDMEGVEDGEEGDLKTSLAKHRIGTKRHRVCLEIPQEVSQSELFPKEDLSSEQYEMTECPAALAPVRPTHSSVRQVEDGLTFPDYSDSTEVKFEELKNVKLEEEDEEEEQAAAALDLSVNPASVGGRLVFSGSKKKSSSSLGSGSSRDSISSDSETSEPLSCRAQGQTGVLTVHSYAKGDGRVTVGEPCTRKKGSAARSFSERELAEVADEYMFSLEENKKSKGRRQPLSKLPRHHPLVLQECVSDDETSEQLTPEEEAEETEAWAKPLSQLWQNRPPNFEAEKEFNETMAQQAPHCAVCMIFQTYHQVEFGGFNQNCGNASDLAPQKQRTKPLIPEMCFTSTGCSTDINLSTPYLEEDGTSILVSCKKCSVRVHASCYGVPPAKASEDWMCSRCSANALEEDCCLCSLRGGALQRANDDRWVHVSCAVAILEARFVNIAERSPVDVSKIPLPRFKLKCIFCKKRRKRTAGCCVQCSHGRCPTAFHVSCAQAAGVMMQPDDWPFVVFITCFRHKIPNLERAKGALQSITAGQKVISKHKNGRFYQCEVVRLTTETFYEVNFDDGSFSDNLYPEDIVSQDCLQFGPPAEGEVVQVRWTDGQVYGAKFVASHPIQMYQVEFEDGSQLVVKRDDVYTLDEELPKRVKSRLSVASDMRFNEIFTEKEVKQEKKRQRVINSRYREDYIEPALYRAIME
PLK1 PBD inh = inhibitors of human PLK1 polo-box domain binding | P53350 | Plk1 PBD binding of FITC phosphopeptide, fluorescence polarization | Potency, µM, without a hit: max response, negative = inhibition, hits mostly inhibitors | actives 2.8% (n = 360,000) | AID 720504; note: series mostly up to about 57 µM; % is set by controls: 0 for no effect and ±100 for the full control effect; nearly all actives have a fitted effect of over 65% in size
12-LOX inh = ALOX12 (human) lipoxygenase inhibition | purified 12hLO, xylenol orange hydroperoxide absorbance | Potency, µM (top dose mostly 108 µM), without a hit: at the top dose activity change, negative = inhibition, most hits filed as inhibitors | actives 1.1% (n = 580,000) | AID 1671190; note: % is set by controls: 0 for no effect and ±100 for the full control effect
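Hydroperoxide product was detected by ferrous iron/xylenol orange as the 573 to 405 nm absorbance ratio. Arachidonic acid at 40 uM (final) was turned over for 30 min at room temperature by 150 nM human 12hLO, pH 7.0 Hepes buffer, after 15 min compound preincubation.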
HP1b binding inh = blocks HP1-beta chromodomain binding to methylated histone tails | actives 0.56% (n = 390,000) | P83916 | Potency, µM (doses to about 114 µM), for inactives: top-dose activity change, negative = inhibition, most hits filed as inhibitors | AlphaScreen HP1-beta / biotin-H3K9me3 peptide binding; note: nearly all actives have a fitted effect of over 70% in size
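HP1-beta protein (50 nM final) preincubated 30 min at room temperature with biotinylated H3(1-18)K9me3 peptide (50 nM) in PBS pH 7.4, 0.01% Tween-20, then compound added for 30 min. AlphaScreen streptavidin donor/nickel chelate acceptor beads (10 ug/mL final), 30 min dark, luminescence read.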
G9a inh = G9a (human) methyltransferase inhibition | Q96KQ7 | G9a H3K9 monomethylation, AlphaScreen, 2 h | Potency, µM (series often up to 102 µM), inactives show top-dose activity, negative = inhibition, most hits filed as inhibitors | actives 8.8% (n = 350,000) | AID 504332; note: % is set by controls: 0 for no effect and ±100 for the full control effect; nearly all actives have a fitted effect of over 75% in size
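Step 1: enzyme (final 20 nM) with compound, 15 min RT. Step 2: substrate peptide 500 nM and SAM 20 uM, 2 h RT. Step 3: anti-H3K9me1 antibody and AlphaScreen beads, 10 min, then plate read.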
BAZ2B block = BAZ2B (human) inhibition. Q9UIF8. AlphaScreen BAZ2B-H3K14Ac peptide displacement. Potency, µM (series often up to 114 µM), without a hit: at the top dose activity change, negative = inhibition, usual class: inhibitors. actives 4.4% (n = 360,000); note: % is set by controls: 0 for no effect and ±100 for the full control effect; nearly all actives have a fitted effect of over 60% in size
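Inhibition is scored as reduced AlphaScreen emission. The BAZ2B/b-H3(5-23)K14Ac complex (50 nM each) in PBS pH 7.4, 0.01% Tween-20 meets compound (up to 110 uM) for 30 min at RT before bead addition.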
Starred values were filed as active, the others as inactive; ? = inconclusive; . = not tested or not shown; ! = a repeat was not active; [ ] = another dose, or the depositor's remark. Compounds with a hit are over-represented: about 9% of the library has one in this group of screens. Calls come from the whole dose curve; as a rule, active = well fitted curve in the direction sought with a large enough effect; inconclusive = small, poorly fitted or top-dose-only effect, or another doubt; inactive = no such curve, though single readings can be large; an effect the other way counts as inactive or inconclusive. Potency is the fitted concentration of half-maximal effect.

SMILES | JMJD2A Tudor | PLK1 PBD inh | 12-LOX inh | HP1b binding inh | G9a inh | BAZ2B block
CN1CCc2c(sc3c2C(=O)NC(c2ccc(-c4cccc(Cl)c4)o2)N3)C1 (centres undefined) | 50µM* | -6% | . | ? | . | 40µM*
O=S(=O)(NCCOCCNS(=O)(=O)c1ccccc1)c1ccccc1 | -13% | -2% | -2% | 12% | ? | -24%
Cc1ccc(C(C)(O)CS(=O)(=O)Cc2ccccc2Cl)cc1 (centres undefined) | -2% | -9% | ? | 56% | 45µM* | 5%
O=C(OCC(=O)c1cccc2ccccc12)c1ccc(CO)cc1 | -14% | 2% | ? | 25% | 48% | -11%
COc1ccc(/C=N/NC(=O)Cn2nnc3ccccc32)cc1OC | -14% | -4% | -13% | 15% | 28%[59 µM] | -25%
Cc1cc(C)c(C#N)c(Cl)n1 | 1% | -2% | -7% | 15% | -1%[59 µM] | 1%
COc1ccc(-n2c(CN3CCC(C(N)=O)CC3)nc3ccc([N+](=O)[O-])cc3c2=O)c(OC)c1 | -19% | -9% | 15% | 33% | 56µM* | ?
COCCNC(=O)CN1C(=O)NC2(CCCCCC2)C1=O | -16% | -5% | -23% | 20% | 8% | -2%
O=C(CSc1cn[nH]n1)Nc1nc2ccccc2s1 | -13% | -3% | -5% | 34% | 40µM* | -1%
O=C(COC(=O)c1n[nH]c2ccccc12)Nc1ccc([N+](=O)[O-])cc1 | -7% | -3% | -24% | 21% | ? | -7%
O=C(O)c1ccc(NS(=O)(=O)c2cccc(C(=O)Nc3ccc(Br)cc3)c2)cc1 | -14% | 2% | -22% | 39% | 20%[0.501 µM] | 7%
CCN(CC)c1ccc(NS(=O)(=O)c2ccc(C(C)C)cc2)cc1C(=O)O | . | . | -28% | . | . | .
O=C1CCCN1CCCNc1ccc2nnc(CCC(=O)N3CCN(c4ccc(F)cc4)CC3)n2n1 | ? | 27µM* | -6% | -5% | -49% | -39%
O=S(=O)(Nc1ccc(C(F)(F)F)cc1)c1cnc[nH]1 | -16%[11.4 µM] | 30µM* | 0% | -13% | -2%[12.7 µM] | 13%
CC(=O)Oc1ccc(N(C(C)=O)S(=O)(=O)c2ccc(C)cc2C)c2ccccc12 | -12% | 4% | -1% | ? | 15%[59 µM] | -1%
COc1ccc(-n2c(CNC(=O)COc3ccccc3)n[nH]c2=S)cc1 | 11µM* | -1% | -2% | 37% | ? | -18%
COc1ccc2sc(-c3ccccc3OC)c(-c3ccc(OCCN(C)C)cc3)c2c1 | 50µM* | -10% | ? | -35% | . | .
NC(=O)CC[C@@H]1NC(=O)[C@H](Cc2ccc(O)cc2)NC(=O)c2cc([N+](=O)[O-])cc(F)c2OCC[C@@H](C(N)=O)NC1=O | -25% | -13% | -6% | 6% | ? | -11%
Cc1ccc(/C=C/C(=O)OCC(=O)NCCN2C(=O)CSC2=O)o1 | -14% | -24% | 2% | 22% | 50µM* | -23%
COc1cc(C(C)=O)ccc1OCC(O)CNCC1(N2CCCCC2)CCCCC1 (centres undefined) | 3.2µM* | -6% | -25% | ? | 28µM* | 50µM*
CCC(C)NCCCOc1ccc([N+](=O)[O-])cc1 (centres undefined) | 79µM* | -6% | -23% | -19% | ? | ?
O=C1CC(N2CCN(c3ccc(Cl)cc3)CC2)C(=O)N1c1ccc(F)cc1 (centres undefined) | -21% | -10% | -4% | 36% | -12% | -17%
Cc1ccc(C=C2C(=O)c3ccccc3C2=O)s1 | ? | 17µM* | ? | ? | ? | 16µM*
CN1CC=C2C(C#N)=C(N)C(C#N)(C#N)[C@H](c3ccoc3)[C@H]2C1 | -5%[57.1 µM] | 15µM* | . | 33% | 40µM* | -11%
Cc1cn[nH]c1 | ? | -8% | 3.4µM*! | 5% | 19µM* | 5%
SMILES | JMJD2A Tudor | PLK1 PBD inh | 12-LOX inh | HP1b binding inh | G9a inh | BAZ2B block
Cc1cccc(-c2nc(=S)c3c(n2Cc2ccco2)CCCC3)c1 | -15% | ? | -10% | 1% | ? | -20%
Cc1cccc(C)c1NC(=O)CS(=O)CC(=O)Nc1ccc(N2CCOCC2)cc1 (centres undefined) | -3% | -17% | 17% | 3% | ? | -1%
O=C(O)c1ccc(C2SCC(=O)N2Cc2ccco2)cc1 (centres undefined) | -1% | -1% | 15% | 37% | 6% | -15%
Cn1ncc([N+](=O)[O-])c1C(=O)Nc1cccc(Cl)c1 | -12% | -5% | ? | 6% | 12%[0.501 µM] | 0%
CCn1nc(NC(=O)Cc2ccc(OC)cc2)c2cc3cc(C)ccc3nc21 | -9% | -8% | ? | 23% | 45µM* | -4%
Cc1ccc(CSc2cn(CCNC(=O)c3cccs3)c3ccccc23)cc1 | -23% | . | 0% | 5% | 3%[59 µM] | -33%
CCn1c2ccccc2c2cc(NC(=O)CNCC3CCCO3)ccc21 (centres undefined) | -27%[11.4 µM] | -12% | -4% | ? | 13µM* | 50µM*
O=C(NN1C(=O)/C(=C/c2ccc(O)cc2)SC1=S)c1ccccc1O | 50µM* | 77% | -15% | ? | ? | 40µM*
O=C(NCc1ccncc1)[C@@H]1C[C@@H](c2ccc(F)cc2)N(Cc2ccccc2)C1 | . | . | 26%[176 µM] | . | . | .
O=c1[nH]c(Cc2ccccn2)nc2scc(-c3ccc(Cl)cc3)c12 | -24% | -11% | ? | 43% | 40µM* | 3%
O=C(c1cccc(Cl)c1)N1CCC2(C1)NC(=O)N(Cc1ccc(Cl)cc1)C2=O (centres undefined) | . | . | 40µM* | . | . | .
CN(C)c1ccc(NC(=O)c2ccc3nsnc3c2)cc1 | -35% | -7% | ? | -13% | 4.5µM* | -11%
CC(=O)C1=C(C)N(Cc2ccc(Br)cc2)C(=S)NC1c1cccc(Br)c1 (centres undefined) | . | . | 32µM* | . | . | .
COc1ccc(NC(=O)CSc2nnc(-c3ccco3)c(-c3ccco3)n2)cc1OC | ? | ? | -1% | ? | 7.1µM* | -9%
CC(C)OC(=O)c1nn2c(C(F)(F)F)cc(-c3ccco3)nc2c1Cl | -4% | 19% | 0% | 27% | ? | -6%
CCC1Nc2ncnc(N3CCN(c4ccccc4)CC3)c2N(Cc2ccc(C)cc2)C1=O (centres undefined) | 56µM* | 0% | ? | -3% | ? | ?
O=C(NC1CCCC1)C(c1ccncc1)N(CCCN1CCOCC1)C(=O)c1ccc(-c2ccccc2)[nH]1 (centres undefined) | -26% | -7% | 2% | 5% | ? | -21%
